Source: PubChem BioAssay (NCI)
The panel holds about 83,000 compounds, 20% with a hit somewhere; the sample as a whole holds those more often.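 The test compound was applied at a single concentration to cells in 96-well plates for 48 hours, and percent growth was recorded.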 Active and inactive are the calls of the source.

The molecules below were run on SK-MEL-5 melanoma (assay: NCI-60 one-dose screen, 48 h (100 = growth as untreated, 0 = no growth, -100 = all killed)). Settings: 10 µM unless noted.
Experimental: Growth inhibition of the SK-MEL-5 human tumor cell line is measured as a screen for anti-cancer activity. Cells are grown in 96 well plates and exposed to the test compound for 48 hours. Compounds are tested at a single concentration, which is 10^-5 M for most compounds. The reported endpoint is percent growth (GI% or GIPRCNT), where numbers from 0 - 100% represent growth inhibition, and numbers from -100% - 0 represent cell death. For example, a value of 40 represents 60% growth inhibition. A value of 0 means no net growth occurred over the course of the experiment. A value of -40 indicates 40% of cells at the beginning of the experiment died by the end of the experiment. A value of -100 means all cells are dead at the end of the experiment.
NCI-60 Human Tumor Cell Lines Screen was performed using the standard one-dose NCI protocol, which is described in more detail at https://dtp.cancer.gov/discovery_development/nci-60/default.htm.
Compounds with GIPRCNT values below 10 were considered active. Activity score was based on GIPRCNT using the following formula: […]
Score is 0 for GIPRCNT values of 100 or above, 50 for GIPRCNT values of 0, and 100 for GIPRCNT values of -100.

SMILES	growth
CN1CCN(C(=S)SCCCCOc2cc(=O)oc3ccccc23)CC1	69.5% (inactive)
COc1ccc(/C=C/C(c2cc(OC)c(OC)c(OC)c2)n2cncn2)cc1 (stereo not given)	33% (inactive)
[2H]C([2H])([2H])Oc1ccc(F)cc1/C=C/C(=O)/C=C(O)/C=C/c1cc(F)ccc1OC([2H])([2H])[2H]	92.8% (inactive)
CCOC(=O)C(=CNc1cnc(Nc2ccc(N3CCOCC3)cc2)nc1Oc1ccc(OC)cc1)C(=O)OCC	74% (inactive)
Cc1cccc(-c2nc(Nc3ccc4ncsc4c3)c3ccccc3n2)n1	42.4% (inactive)
O=C(Nc1ccc(Cl)cc1)Oc1c(Cl)c(Cl)c(Cl)c(Cl)c1Cl	95.3% (inactive)
COc1cccc(NCc2nnc(Nc3ccc(Cl)cc3)c3ccccc23)c1	-98.5% (active)
O=C(N/N=C/c1cc(Cl)ccc1O)c1ccccc1Nc1ccnc(C(F)(F)F)c1	2.92% (active)
COc1ccc(-c2nc(-c3cn(C)c4ncccc34)cs2)cc1	-83.4% [100 µM] (active)
CNC(=O)c1cc(Oc2ccc3c(c2)sc2nc(-c4ccc(OC)cc4)cn23)ccn1	20.3% (inactive)
Cc1c2cccnc2c(C)c2c1c1cc(CO)ccc1n2C	30.6% (inactive)
CN(Cc1cnc2nc(N)nc(N)c2n1)c1ccc(C(=O)NC(CCC(=O)O)C(=O)O)cc1Br (stereo not given)	13.8% (inactive)
Cc1ccc(-c2nc3nc(-c4ccccc4)nc(N4CCCN(S(C)(=O)=O)CC4)c3o2)cc1	89.4% (inactive)
Cc1ccc(NC(=O)Cn2c(Br)nc3c2c(=O)n(C)c(=O)n3C)cc1	25.6% (inactive)
COC(=O)CC[C@@H]1O[C@@H](c2ccc(F)cc2)[C@@H](O)[C@H]1O	95.7% (inactive)
Cc1cn(-c2cc(NC(=O)c3cncc(C#Cc4c(N)ncc5ccc(F)cc45)c3)cc(C(F)(F)F)c2)cn1	27.4% (inactive)
CCCCNC(=O)c1cc([N+](=O)[O-])cc(C2CCCCC2)c1O	-12.6% (active)
CCC1S/C(=N\N=C(\C)c2cc3cc(Cl)ccc3o2)N(c2ccccc2)C1=O (stereo not given)	49.5% (inactive)
O=C1/C(=C/c2ccccn2)NC(=S)N1c1ccccc1Cl	57.9% (inactive)
C#CCn1cnc2cnc(Nc3cccc(NC(=O)C=C)c3)nc21	92.4% [6.25 µM] (inactive)

SMILES	growth
COc1cc(OC)cc(-c2ccc(-c3ccc(C(=N)N)o3)o2)c1	76% (inactive)
COC(=O)CCC/C=C\C[C@H]1C=CC(=O)/C1=C/C[C@@H](O)C/C=C\CC(F)(F)F	-89.7% (active)
COC1=C(C)C(=O)N2[C@@H]1[C@H](c1ccccc1)OC21C=CC(=O)C=C1	33% (inactive)
CCn1c(-c2cc3c([nH]c4ccccc43)c(-c3cccc(O)c3)n2)n[nH]c1=S	-1.38% (active)
CCN1C(=O)N(CC)C2C1N=C(SCc1ccc(Cl)cc1)N2/N=C/C=C/c1ccccc1OC (stereo not given)	44.2% (inactive)
CC1(C)CC[C@]2(C(=O)N[C@H](CO)Cc3ccccc3)CC[C@]3(C)C(=CC[C@@H]4[C@@]5(C)CCCNC(C)(C)[C@@H]5CC[C@]43C)[C@@H]2C1	90.7% (inactive)
CC(=O)c1sc2sc(C(C)=O)c(C)c2c1C	98.2% (inactive)
COc1ccc(C(=O)Cn2c(C(=O)c3ccc(Cl)cc3)nc3ccccc32)cc1	41.9% (inactive)
O=C(CSc1nnc(-c2cc(-c3ccccc3)nc3ccccc23)n1-c1ccccc1)Nc1ccc(C(=O)/C=C/c2ccc(Cl)cc2)cc1	91.4% (inactive)
O=S1(=O)C=C(c2ccccc2)C(c2ccccc2)=C1	27.4% (inactive)
COc1cc(/C=N/Nc2ccc(Br)cc2)cc(OC)c1OC	85% (inactive)
CCN(CC)c1ccc(/C=N/NC(=O)Cc2ccc(Nc3ccnc(C(F)(F)F)c3)cc2)c(O)c1	27.1% (inactive)
COc1ccc(/C=C(/c2ccccc2)[N+](=O)[O-])c(OC)c1	-25% (active)
COc1ccc(C[n+]2c3ccccc3n3c4ccc(N)cc4ccc32)c(OC)c1OC	42.6% (inactive)
COc1ccc2c(c1)c(-c1nc(-c3c[nH]c4ncccc34)cs1)cn2CCO	58.4% (inactive)
c1ccc(CCNc2c3ccccc3nc3ccccc23)cc1	64.7% (inactive)
COc1ccc2[nH]cc(-c3nc(-c4c[nH]c5c(Cl)nccc45)cs3)c2c1	55.6% (inactive)
COc1ccc(C2=CN3CC=CC3CC2=O)cc1 (stereo not given)	100% (inactive)
CCN(CC)CCCN1C(=O)c2c(c(C)c3c(oc4ccc(O)cc43)c2C)C1=O	48.4% (inactive)
N#C/C(=C\c1ccc([N+](=O)[O-])cc1)n1nnc2cc(F)c(F)cc21	81.3% (inactive)
